In all, about 110,000 compounds were measured (“z-score”: median about -0.1, highest 2% from about 2 on). The list comes from a sample in which the highest values are over-represented; it also holds similar structures and randomly drawn compounds. The source made the active and inactive calls.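 How the source made its calls: active means z-score in the third read window above 3 or below -3; inactive means the rest.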
Target: Metabotropic glutamate receptor 8 (Rattus norvegicus) (UniProt P70579)
Assay: mGluR8 Gi/Go-coupled signaling modulation – cell-based, rat, thallium flux, HTS, primary screen (AID 488969)
Conditions: HEK293 rat mGluR8, GIRK (G protein-gated inwardly rectifying potassium channel) thallium flux, FluoZin2; at 10 µM; stronger effect = higher value; submaximal glutamate (EC20) added with thallium

Chain of Metabotropic glutamate receptor 8 (Rattus norvegicus) (P70579 whole entry, looked up): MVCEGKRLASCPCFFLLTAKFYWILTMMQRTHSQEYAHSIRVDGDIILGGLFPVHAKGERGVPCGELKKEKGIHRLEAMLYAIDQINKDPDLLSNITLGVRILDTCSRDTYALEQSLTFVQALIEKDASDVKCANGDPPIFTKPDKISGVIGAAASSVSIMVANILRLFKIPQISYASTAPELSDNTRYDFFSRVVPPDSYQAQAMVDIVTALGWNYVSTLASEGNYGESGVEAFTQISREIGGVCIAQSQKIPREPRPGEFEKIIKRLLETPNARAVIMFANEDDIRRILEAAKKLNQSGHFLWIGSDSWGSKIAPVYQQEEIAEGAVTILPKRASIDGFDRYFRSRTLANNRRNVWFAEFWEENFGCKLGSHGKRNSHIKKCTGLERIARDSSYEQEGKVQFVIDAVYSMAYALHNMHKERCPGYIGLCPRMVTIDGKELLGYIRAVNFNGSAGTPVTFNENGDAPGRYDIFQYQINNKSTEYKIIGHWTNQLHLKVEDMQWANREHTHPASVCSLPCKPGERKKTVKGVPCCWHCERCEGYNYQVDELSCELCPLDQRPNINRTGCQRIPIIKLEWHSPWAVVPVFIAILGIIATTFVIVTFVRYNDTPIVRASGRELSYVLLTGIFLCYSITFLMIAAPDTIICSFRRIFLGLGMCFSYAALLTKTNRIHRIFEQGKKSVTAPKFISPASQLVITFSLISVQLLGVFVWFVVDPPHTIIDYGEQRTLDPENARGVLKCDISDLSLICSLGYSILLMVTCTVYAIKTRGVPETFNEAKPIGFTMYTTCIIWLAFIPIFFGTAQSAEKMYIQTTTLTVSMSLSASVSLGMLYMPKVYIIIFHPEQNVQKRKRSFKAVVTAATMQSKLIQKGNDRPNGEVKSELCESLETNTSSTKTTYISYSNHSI

Row | Structure (SMILES) | z-score
1 | COc1ccc(NC(=O)COC(=O)C2CCCCC2)c([N+](=O)[O-])c1 | 0.159
2 | O=c1cc(-c2ccccc2)[nH][nH]1 | 0.252
3 | COc1ccc2cc(Br)ccc2c1CC(=O)NC1CC(C)(C)NC(C)(C)C1 | 3.91 (active)
4 | COc1ccc(OCCNc2cc(N3CCCCC3)ccc2[N+](=O)[O-])cc1 | -0.255
5 | O=c1c2ccccc2[nH]c(=S)n1CCC1=CCCCC1 | 0.577
6 | CC1Cc2ccccc2N1C(=O)CCNS(=O)(=O)c1ccc2c(c1)CCC(=O)N2 (stereo not given) | -0.0721
7 | CC1CCCCN1CC(=O)Nc1ccc(Oc2ccccc2)cc1 (stereo not given) | 3.58 (active)
8 | CC(=O)Nc1cc2c(cc1NC(=O)Cn1nc(-c3ccc4c(c3)OCCO4)ccc1=O)OCCO2 | -0.275
9 | O=C1Nc2ccccc2C12OCCO2 | -0.0845
10 | CC(=O)c1ccc(OCCCC(=O)Nc2ccc(C)c(S(=O)(=O)N(C)C)c2)cc1 | 0.136
11 | CC1CC1C(=O)OCC(=O)Nc1ccc(N=Nc2ccccc2)cc1 (stereo not given) | 0.616
12 | COc1ccccc1NC(=O)CSc1ccc2nnc(-c3cccnc3)n2n1 | -0.277
13 | COc1ccc(S(=O)(=O)Nc2cccc(NC(C)=O)c2)cc1 | 0.142
14 | O=C(NCCN1CCCC1)c1ccc2c(=O)n(CCc3ccccc3)c(=O)[nH]c2c1 | 1.17
15 | CC(C)Cn1c(N)c(C(=O)CSc2ccccc2)c(=O)n(C)c1=O | -0.216
16 | Cc1ccc(OCC(=O)NNC(=O)C(=O)NC(C)(C)C)cc1 | 2.61
17 | COC(=O)C1=NN(C(=O)c2ccc(Cl)cc2)C(O)(c2ccccc2)C1 (stereo not given) | 11.5 (active)
18 | Cc1nn(C(=O)c2nn(C)cc2Cl)c(C)c1Br | 0.0765
19 | CCOC(=O)c1c(-c2ccc(C)o2)csc1NC(=S)NC(=O)c1cccs1 | 3.05 (active)
20 | CC(C)Cc1nc2oc3c(NCCCN4CCOCC4)ncnc3c2c2c1CCC2 | 0.0144
21 | O=C(CSc1ccccc1Cl)NC1CCCc2ccccc21 (stereo not given) | -0.386
22 | CCN=c1scc(C)n1/N=C/c1ccsc1 | -0.0195

Row | Structure (SMILES) | z-score
23 | Cc1oc(-c2cccc(Cl)c2)nc1CN1CCC(C(=O)NCc2ccco2)CC1 | -4.86 (active)
24 | CCN(CC)CCCN1C(=O)c2oc3ccccc3c(=O)c2C1c1cccnc1 (stereo not given) | 0.402
25 | C/C(=N/NC(=O)OC(C)(C)C)c1ccco1 | -0.124
26 | CC1CC(C)CN(CCCNC(=O)c2ccc3c(c2)NC(=O)C(N2CCCCC2)S3)C1 (stereo not given) | 2.18
27 | CSc1ccccc1NC(=O)COc1ccccc1Cl | -1.54
28 | Oc1c(N=Nc2ccccn2)ccc2ccccc12 | 13.6 (active)
29 | Cc1nn(CC(=O)NCc2ccc(OC(C)C)cc2)c(=O)c2cc3occc3n12 | -0.4
30 | Cc1cc(C(=O)CSc2n[nH]c(N)n2)c(C)n1-c1ccc(F)cc1 | -0.628
31 | CCOC(=O)c1sc(NC(=O)c2ccco2)nc1-c1ccccc1 | 0.0322
32 | COCCN=c1scc(-c2cc(OC)ccc2OC)n1/N=C/c1c[nH]c2ccccc12 | -0.343
33 | Cc1ccc(-n2[nH]c(C)c(C=Nc3cc(C)ccn3)c2=O)cc1 | 10.6 (active)
34 | O=C1N=C(N2CCN(c3cccc4ccccc34)CC2)S/C1=C/c1cccs1 | -0.0125
35 | CN(C)C(=O)c1ccc(Oc2ccc(C(=O)N(C)C)cc2)cc1 | 2.6
36 | CC1Oc2ccccc2C=C1/C=N/NC(=O)c1ccccc1O (stereo not given) | 0.0521
37 | CCCCC1CC(CSc2ncn[nH]2)OC1=O (stereo not given) | -0.0735
38 | CNc1ccc(Br)cc(C(=O)/C=C/c2cccc(OC)c2)c1=O | -0.351
39 | O=C(CSc1nnnn1-c1cccnc1)Nc1ccc(OCc2ccccc2)cc1 | -0.183
40 | O=S(=O)(c1ccc(Nc2ccc3c(c2)OCO3)nc1)N1CCOCC1 | 2.28
41 | COc1cc(NS(=O)(=O)c2cc(C)ccc2OC)c(OC)cc1Cl | 0.494
42 | CCOC(=O)c1c(-c2ccc(Cl)cc2)c(C#N)c(=O)n(N)c1N | -0.497
43 | CCn1c(=N)n(CC(=O)c2ccco2)c2ccccc21 | 0.33
44 | COc1ccc(/C=C/C(=O)Nc2nc(N)n(-c3ccccc3)n2)cc1 | -0.0927

Row | Structure (SMILES) | z-score
45 | CC(=O)C(/C=N/c1cc(-c2ccc(C)cc2)nn1-c1ccccc1)=C(\C)O | -0.251
46 | CCn1c(C)cc(/C=C2/SC(=S)NC2=O)c1C | 0.271
47 | C/C(CC(=O)NCC(C)C)=N\NC(=O)COc1cc(C)c(Br)cc1Br | 5.36 (active)
48 | Cc1ccc(OCCSc2nnc(-c3ccncc3)n2C)cc1 | -0.157
49 | CCNC(=S)N1CCN(c2ccc([N+](=O)[O-])cc2)CC1 | 0.99
50 | COC(=O)c1ccccc1NC(=S)NC(=O)c1ccc(C)cc1 | 2.94
51 | Cc1ccc(/C=N/n2c(-c3cccnc3)n[nH]c2=S)s1 | -0.311
52 | COc1ccccc1NC(=O)CSc1nnc(-c2ccccn2)n1Cc1ccco1 | -1.55
53 | O=C1CC(C(F)(F)C(F)(F)C(F)(F)C(F)(F)F)=Nc2ccccc2N1 | -0.248
54 | COc1ccc2cc3cc(C(=O)Nc4cc(OC)c(OC)c(OC)c4)oc3nc2c1 | -0.255
55 | NC(=O)C1CCCN(C(=O)Nc2cccc3ccccc23)C1 (stereo not given) | 0.107
56 | O=C(/C=C/c1ccc(F)cc1)N1CCCN(C(=O)/C=C/c2ccc(F)cc2)CC1 | -0.668
57 | COC(=O)c1cn(CC(=O)N2CCCCC2C)c2ccccc12 (stereo not given) | -0.213
58 | Cc1cc(N2CCC(C(=O)NC3CC3)CC2)nc(-c2ccccc2)n1 | 1.41
59 | C/C(=N\NC(=O)c1c(Cl)c(C)nn1C)c1ccc(NC(=O)COc2ccc(Cl)cc2C)cc1 | 0.132
60 | CC(=O)c1c(C)[nH]c(C(=O)COc2cc(C)cc(C)c2)c1C | 4 (active)
61 | O=C(NCc1cccnc1)c1ccccc1[N+](=O)[O-] | -0.0931
62 | Cc1nn(-c2ccccc2)c(Cl)c1/C=N/NC(=O)C1COc2ccccc2O1 (stereo not given) | -0.169
63 | O=C(CCCOc1ccc(Cl)cc1Cl)N/N=C\C1CCCCC1 | -0.118
64 | O=C(NC(=S)Nc1ccc(Oc2ccc(Cl)cc2)cc1)c1ccccc1 | 3.94 (active)
65 | Cc1ccc(CNC(=O)C(=O)NCCC2=CCCCC2)cc1 | -0.102
66 | O=C(COc1ccc(Br)cc1Cl)NC(=O)NCc1ccccc1 | 0.301

Row | Structure (SMILES) | z-score
67 | Fc1cccc(/C=N/NC(=S)Nc2ccccc2Cl)c1 | 11.2 (active)
68 | CCOc1ccc(/C=C2\SC(=O)N(CCNC(=O)C3COc4ccccc4O3)C2=O)cc1OC (stereo not given) | -0.337
69 | COc1ccc(-c2csc(NC(=O)c3nc(-c4ccccc4)oc3C)n2)cc1 | 0.528
70 | O=C(CCl)Nc1ccccc1Sc1ccccc1 | -0.216
71 | O=C(Nc1ccccc1F)c1ccc(-n2cncn2)nc1 | -0.0684
72 | Cn1c(N2CCOCC2)nc2c1c(=O)n(Cc1ccc(Cl)cc1)c(=O)n2C | -0.42
73 | CCC(=O)NC(=S)NNC(=O)c1ccc([N+](=O)[O-])cc1 | 0.17
74 | Cc1nn(-c2ccccc2)c(C)c1/C=N/n1c(-c2ccc(Cl)cc2)n[nH]c1=S | 0.338
75 | COc1ccc(NC(=O)Nc2nnc(-c3ccccc3SCc3ccccc3)s2)cc1 | -0.158
76 | Cc1cc(C)nc(N2CCCC(C(=O)NCCc3ccccc3F)C2)n1 (stereo not given) | -0.306
77 | O=C(Nc1nnc(-c2ccc(Cl)cc2)o1)c1ccc(N2C(=O)CCC2=O)cc1 | 4.39 (active)
78 | Cc1ccc(C)c(OCC(=O)Nc2nc3ccc([N+](=O)[O-])cc3s2)c1C | 2.46
79 | CC(=O)/C(=N\Nc1ccccc1Cl)Sc1cccc2cccnc12 | 0.299
80 | O=C1c2cccc3cccc(c23)C(=O)N1OS(=O)(=O)c1ccc(Cl)cc1 | 0.123
81 | S=C(N/N=C/c1ccccc1)N1CCOCC1 | 2.65
82 | CC1(C)CC(=O)C/C(=N\NC(=O)Cc2ccccc2)C1 | -0.224
83 | CCN(CC)CCCNC(=O)c1cc(-c2ccc(Cl)c(Cl)c2)on1 | 5.37 (active)
84 | CCCCOC(=O)c1ccc(NC(=S)NC(=O)c2c(Br)c(C)nn2C)cc1 | 4.24 (active)
85 | COc1ccc(CNCCC(c2ccccc2)c2ccc3c(c2)OCO3)cc1 (stereo not given) | 2.28
86 | Cc1c(C(=O)NCC2COc3ccccc3O2)oc2ccc(S(=O)(=O)N(C)C3CCCCC3)cc12 (stereo not given) | -0.0918
87 | CCCCOC(=O)c1ccc(NC(=O)Nc2ccc(OC)c(OC)c2)cc1 | -0.113
88 | CCc1nnc(NS(=O)(=O)c2ccc(NC(=S)NC(=O)c3ccccc3)cc2)s1 | 5.21 (active)

Row | Structure (SMILES) | z-score
89 | CN1CCN(C(=O)NC2CCCCC2)CC1 | -0.173
90 | COc1ccc(-c2noc(CCC(=O)NCC3CCN(Cc4cccc(C)c4)CC3)n2)cc1 | 0.183
91 | O=C(NCc1ccco1)C(c1ccc(F)cc1)N(CC1CCCO1)C(=O)Cn1nnc2ccccc21 (stereo not given) | -0.299
92 | O=C(NNC(=O)c1sc2cccc(Cl)c2c1Cl)Nc1ccccc1 | -0.00877
93 | COC(=O)c1cc2nc(-c3ccccc3)cc(C)n2n1 | 0.0407
94 | COC(=O)C1CCN(C(=O)COc2cc3sc(C)nc3c3sccc23)CC1 | -1.34
95 | Cc1ccc([N+](=O)[O-])cc1N/C=C/C(=O)c1ccco1 | -0.039
96 | Cn1c(SCC(=O)NCc2ccco2)nc2ccccc2c1=O | -0.354
97 | COC(=O)c1cc(NS(=O)(=O)c2ccc(NCc3cccnc3)c(N)c2)cc(C(=O)OC)c1 | -0.104
98 | Cc1c(NC(=O)CSc2ccccn2)c(=O)n(-c2ccccc2)n1C | -0.147
99 | COCc1nnc(NC(=O)c2cccs2)s1 | -0.0696
100 | O=C(CNC(=O)c1ccccc1)NCC1COc2ccccc2O1 (stereo not given) | 0.11
101 | CSc1nnc(-c2cc(-c3ccc(C)cc3)nc3ccccc23)o1 | -0.0721
102 | COCCNCCOc1ccccc1-c1ccccc1 | 3.67 (active)
103 | Cc1ccc(C(=O)O/N=C\c2ccc(N3CCOCC3)c([N+](=O)[O-])c2)cc1 | -0.0662
104 | CC(=O)Nc1ccc(S(=O)(=O)Nc2nnc(C(C)(C)C)s2)cc1 | 0.307
105 | Cc1ccc(C2(CC(=O)N3CCCC3)CCOC(C(C)C)C2)cc1 (stereo not given) | -0.0604
106 | CN1CCN(Cc2cc(=O)oc3cc4c(cc23)CCC4)CC1 | 0.745
107 | O=C(NC(=S)N1CCN(Cc2ccccc2)CC1)c1ccccc1 | 6.31 (active)
108 | CCOc1cc(/C=C2/NC(=O)N(CC(=O)Nc3cccc(C)c3)C2=O)ccc1O | -0.784
109 | O=C(Nc1ccc(N2CCCC2)c(S(=O)(=O)Nc2cccc(C(F)(F)F)c2)c1)c1cccs1 | -0.233
110 | Cn1c(/C=N/NC(=O)c2ccccc2)nc2ccccc21 | 0.298

From PubChem BioAssay AID488969 (Vanderbilt High Throughput Screening Facility, 2010)
